In the supplement of paper PMC11624193, “Coupling cellular drug-target engagement to downstream pharmacology with CeTEAM” (Nature Communications, 2024):
Counter-ions that a name gives are not always drawn. Values without a mark were called inactive.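 The calls were made as follows: active = log2 fold change beyond 2 SD from the library mean after excluding viability outliers; inactive = within 2 SD.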

Biological target: PARP1 L713F-nLuc biosensor (HCT116) (UniProt P09874)
Assay: PARP1 L713F-nLuc/akaLuc ratio relative to DMSO control (biosensor stabilization) (fold change); higher = more PARP1 biosensor stabilization (target engagement / stabilizer), active = hit call of the paper
Conditions: stock concentration (mM; final µM = stock mM x 1): 10; 24 h

Sequence of PARP1 L713F-nLuc biosensor (HCT116) (P09874 whole entry L713F, looked up): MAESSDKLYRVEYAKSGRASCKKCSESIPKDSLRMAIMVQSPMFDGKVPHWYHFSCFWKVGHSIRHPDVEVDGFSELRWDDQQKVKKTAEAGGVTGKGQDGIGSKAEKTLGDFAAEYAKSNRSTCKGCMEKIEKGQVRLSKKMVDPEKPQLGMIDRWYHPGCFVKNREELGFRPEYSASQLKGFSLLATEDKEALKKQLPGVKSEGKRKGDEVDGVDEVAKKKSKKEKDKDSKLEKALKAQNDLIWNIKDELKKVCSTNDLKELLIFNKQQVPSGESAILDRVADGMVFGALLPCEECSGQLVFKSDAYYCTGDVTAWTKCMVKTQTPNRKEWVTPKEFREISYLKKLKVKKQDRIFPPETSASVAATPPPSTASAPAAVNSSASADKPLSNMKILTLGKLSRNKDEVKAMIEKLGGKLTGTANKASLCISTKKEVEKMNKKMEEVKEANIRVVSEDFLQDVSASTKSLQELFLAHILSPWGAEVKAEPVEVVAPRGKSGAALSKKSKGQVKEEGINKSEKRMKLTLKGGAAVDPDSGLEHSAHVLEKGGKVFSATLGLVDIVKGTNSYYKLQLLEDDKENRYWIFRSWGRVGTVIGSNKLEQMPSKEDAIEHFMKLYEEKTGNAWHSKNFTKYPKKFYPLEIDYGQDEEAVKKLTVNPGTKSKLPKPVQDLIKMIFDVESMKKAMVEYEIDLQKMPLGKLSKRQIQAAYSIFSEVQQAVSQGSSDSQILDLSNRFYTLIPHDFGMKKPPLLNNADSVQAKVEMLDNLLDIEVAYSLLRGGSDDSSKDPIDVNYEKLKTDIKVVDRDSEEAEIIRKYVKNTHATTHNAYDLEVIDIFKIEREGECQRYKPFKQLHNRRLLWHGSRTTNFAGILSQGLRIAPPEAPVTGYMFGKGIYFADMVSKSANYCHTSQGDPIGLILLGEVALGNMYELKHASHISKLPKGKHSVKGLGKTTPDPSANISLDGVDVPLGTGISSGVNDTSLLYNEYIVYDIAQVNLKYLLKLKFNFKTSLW

First: N#Cc1ccc(-c2csc(NN=C3CCCC3)n2)cc1 [Remodelin (hydrobromide)]
Second: N#Cc1ccc(C(c2ccc(C#N)cc2)n2cncn2)cc1 [Letrozole]
The “PARP1 L713F-nLuc/akaLuc ratio” value of the first is lower: 0.897 for the first, 1.4 for the second.

Compared with `NC(=O)c1cccnc1` [Nicotinamide], `NNc1nncc2ccccc12` [Hydralazine (hydrochloride)] is lower in “PARP1 L713F-nLuc/akaLuc ratio” value: 0.942 for the first, 0.617 for the second.

Going from `CCCCC(=O)OCC(=O)[C@]1(O)Cc2c(O)c3c(c(O)c2[C@@H](O[C@H]2C[C@H](NC(=O)C(F)(F)F)[C@H](O)[C@H](C)O2)C1)C(=O)c1c(OC)cccc1C3=O` [Valrubicin] to `CC[C@H](C)C(=O)O[C@H]1C[C@@H](C)C=C2C=C[C@H](C)[C@H](CC[C@@H]3C[C@@H](O)CC(=O)O3)[C@H]21` [Lovastatin], the “PARP1 L713F-nLuc/akaLuc ratio” value falls from 1.13 to 0.643.

First: Cn1cc(Nc2nccc(N3C[C@H]4CC[C@@H](C3)N4C(=O)[C@@H]3CC3(F)F)n2)cn1 [Brepocitinib (P-Tosylate)]
Second: O=C(c1cccc(Br)c1)N1CCC(N2CCCC2)CC1
The “PARP1 L713F-nLuc/akaLuc ratio” value of the first is lower: 0.619 for the first, 0.886 for the second.

Compared with `CCN(CC)CCCC[C@H](NC(=O)[C@H](CC(C)C)NC(=O)[C@H](C)NC(=O)[C@H](Cc1ccccc1)NC(=O)c1ccc(C(C)(C)C)cc1)C(=O)N[C@@H](CO)C(=O)OC`, `CC(NC(=O)c1ccccc1/N=C/c1c(O)ccc2ccccc12)c1ccccc1` (stereo not given) [Sirtinol] is lower in “PARP1 L713F-nLuc/akaLuc ratio” value: 1.47 for the first, 0.699 for the second.

Going from `COc1ccccc1C(=O)Nc1cc2c(cc1N1CCCCC1)n(C)c(=O)n2C` to `Cc1cc(C(C)Nc2ccccc2)c2nc(N3CCOCC3)cc(=O)n2c1` (stereo not given), the “PARP1 L713F-nLuc/akaLuc ratio” value falls from 1.25 to 0.773.

Going from `O=C1/C(=C/c2ccc(O)c(Br)c2)CCC/C1=C\c1ccc(O)c(Br)c1` [Histone Acetyltransferase Inhibitor II] to `O=c1oc2cc(O)ccc2c2ccccc12` [Urolithin B], the “PARP1 L713F-nLuc/akaLuc ratio” value falls from 2.06 to 0.914.

`N[C@H]1C[C@@H]1c1ccc(-c2cccc(O)c2)cc1` was tested, and the “PARP1 L713F-nLuc/akaLuc ratio” value was 0.692.
